Experimental data taken from PubChem BioAssay.
Active and inactive are the calls of the source. Unless noted, how the calls were made is not given here.

How the values were obtained:
[1] = resazurin metabolic signal in HepG2 cells – cell-based, resazurin fluorescence, 24 h, PK04 Diversity Set, profiling panel (AID 1172); conditions: HepG2 viability, higher = more signal; further: test concentration not given here
[2] = budding yeast growth changes without added modifier – OD600, strain BY4716, 24 h, basal condition, primary screen (AID 1173); conditions: S. cerevisiae BY4716 growth, OD600, 24 h; higher = more signal, called active from +8 up or from −8 down
[3] = viability profiling in MM1S myeloma cells – cell-based, resazurin fluorescence, basal, 24 h, PK04 Diversity Set, profiling panel (AID 1174); conditions: higher = more signal, called active from +8 up or from −8 down;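 further: MM1S multiple myeloma cell line; test concentration not given here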
[4] = molecular target: Dihydroorotate dehydrogenase (quinone), mitochondrial (Plasmodium falciparum (isolate 3D7)) (UniProt Q08210); assay: inhibition of P. falciparum DHODH – biochemical, C-terminal His tag, absorbance 600 nm, primary screen (AID 1175); conditions: PfDHODH enzyme, DCIP absorbance 600 nm; higher = more signal, called active from +8 up or from −8 down;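 further: recombinant parasite enzyme with a five histidine tag at its C terminus; test concentration not given here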
[5] = inhibition of PAO1 biofilm formation – strain PAO1, LB-PBS medium, absorbance 600 nm, primary screen (AID 1176); further: test concentration not given here; conditions: P. aeruginosa PAO1 growth/biofilm, A600, 12 h; higher = more signal
[6] = growth modulation of vineyard yeast isolate – strain RM11-1a, OD600, basal, 24 h, primary screen (AID 1177);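 further: cultures grown under basal conditions with no added stressor; test concentration not given here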; conditions: S. cerevisiae RM11-1a growth, OD600, 24 h; higher = more signal, called active from +8 up or from −8 down
[7] = growth of efflux-deficient E. coli DRC39 – strain DRC39, OD650, 24 h, E. coli filamentation inducers, primary screen (AID 1178);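 further: growth measured as culture turbidity by optical density at 650 nm; test concentration not given here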; conditions: E. coli DRC39 acrAB, higher = more signal, called active from +8 up or from −8 down
[8] = growth of efflux-deficient E. coli DRC39 – strain DRC39, OD650, 48 h, E. coli filamentation inducers, primary screen (AID 1179);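 further: screen aims at cell division blockers that make cells filament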; conditions: E. coli DRC39 delta-acrAB growth, higher = more signal, called active from +8 up or from −8 down
[9] = viability profiling in RPMI8226 myeloma cells – cell-based, resazurin fluorescence, basal, 24 h, PK04 Diversity Set, profiling panel (AID 1180); conditions: higher = more signal;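 further: RPMI8826 multiple myeloma cell line at 5000 cells per well; test concentration not given here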
[10] = molecular target: E3 ubiquitin-protein ligase XIAP (Homo sapiens) (UniProt P98170); assay: small molecules binding XIAP protein – biophysical, small-molecule microarray, fluorescence 635 nm, primary screen (AID 1181); conditions: higher = more signal;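 further: score merges 667 nm emission and signal to noise over triplicate slides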
Sequence of E3 ubiquitin-protein ligase XIAP (Homo sapiens) (P98170 whole entry, looked up): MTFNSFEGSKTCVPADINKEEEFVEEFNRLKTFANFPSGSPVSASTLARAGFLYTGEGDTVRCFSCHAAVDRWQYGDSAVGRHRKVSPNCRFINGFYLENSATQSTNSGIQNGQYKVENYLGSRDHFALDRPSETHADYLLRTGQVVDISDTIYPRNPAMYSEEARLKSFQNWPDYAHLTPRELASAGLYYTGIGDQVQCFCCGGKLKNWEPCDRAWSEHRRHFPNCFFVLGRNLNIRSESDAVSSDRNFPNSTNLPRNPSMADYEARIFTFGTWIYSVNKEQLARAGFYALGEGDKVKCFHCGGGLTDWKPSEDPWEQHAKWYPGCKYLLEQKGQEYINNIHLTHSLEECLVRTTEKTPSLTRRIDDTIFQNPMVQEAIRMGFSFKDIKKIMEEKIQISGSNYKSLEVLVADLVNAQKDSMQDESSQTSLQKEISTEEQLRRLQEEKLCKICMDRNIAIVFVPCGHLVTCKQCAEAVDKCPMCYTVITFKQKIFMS

Sequence of Dihydroorotate dehydrogenase (quinone), mitochondrial (Plasmodium falciparum (isolate 3D7)) (Q08210 whole entry, looked up): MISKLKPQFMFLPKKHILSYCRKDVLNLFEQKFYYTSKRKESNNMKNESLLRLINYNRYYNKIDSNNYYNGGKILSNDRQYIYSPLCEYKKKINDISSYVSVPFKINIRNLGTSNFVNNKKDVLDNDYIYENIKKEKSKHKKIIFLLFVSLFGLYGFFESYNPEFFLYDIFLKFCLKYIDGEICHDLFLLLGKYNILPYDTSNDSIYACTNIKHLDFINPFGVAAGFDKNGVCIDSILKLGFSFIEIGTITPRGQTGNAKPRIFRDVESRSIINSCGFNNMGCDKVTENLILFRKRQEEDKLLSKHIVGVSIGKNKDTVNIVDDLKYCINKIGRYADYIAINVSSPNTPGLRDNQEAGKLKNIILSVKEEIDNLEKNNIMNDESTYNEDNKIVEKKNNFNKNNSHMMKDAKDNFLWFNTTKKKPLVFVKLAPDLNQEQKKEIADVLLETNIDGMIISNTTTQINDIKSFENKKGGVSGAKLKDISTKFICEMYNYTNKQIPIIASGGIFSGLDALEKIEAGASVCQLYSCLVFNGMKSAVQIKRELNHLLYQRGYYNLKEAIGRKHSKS

## COCCCN1C(=O)[C@@]2(Cc3ccccc31)c1ccccc1C(=O)N(Cc1ccccc1C(F)(F)F)[C@H]2c1ccc(CO)cc1
[1]
  z-score: 0.0531
[2]
  z-score: 0.947 (inactive)
[3]
  z-score: -0.0554 (inactive)
[4]
  composite z-score: -20.2 (active)
[5]
  z-score: 4.64 (inactive)
[6]
  z-score: -0.305 (inactive)
[7]
  z-score: 0.0576 (inactive)
[8]
  z-score: -0.297 (inactive)
[9]
  z-score: 0.0241
[10]
  composite z-score: -0.0373

## O=C1O[C@@H](c2ccccc2)[C@@H](c2ccccc2)N2[C@@H](c3ccc(OCCO)cc3)[C@]3(C(=O)Nc4ccccc43)[C@@H](C(=O)NC[C@H](O)c3ccccc3)[C@H]12
[1]
  z-score: 0.665
[2]
  z-score: 1.33 (inactive)
[3]
  z-score: 0.251 (inactive)
[4]
  composite z-score: -0.854 (inactive)
[5]
  z-score: 2.44 (inactive)
[6]
  z-score: 1.84 (inactive)
[7]
  z-score: 0.0225 (inactive)
[8]
  z-score: -0.348 (inactive)
[9]
  z-score: -0.0509
[10]
  composite z-score: -0.117

## COCCn1c(C(=O)N2CCCC2)cc2c1C[C@H]1CN(C(=O)c3ccccc3)[C@@](Cc3ccc(F)cc3)(C(=O)OC)[C@@H]21
[1]
  z-score: 0.203
[2]
  z-score: 0.734 (inactive)
[3]
  z-score: -0.829 (inactive)
[4]
  composite z-score: -0.343 (inactive)
[5]
  z-score: 0.315 (inactive)
[6]
  z-score: 0.39 (inactive)
[7]
  z-score: -0.0243 (inactive)
[8]
  z-score: -0.622 (inactive)
[9]
  z-score: -1.37
[10]
  composite z-score: 0.0927

## CCCCCN1CC=CC23O[C@@H]4/C=C\CCCOC(=O)C4[C@H]2C(=O)N(C(CO)C(C)C)[C@@H]3C1=O (stereo not given in full)
[1]
  z-score: 1.05
[2]
  z-score: 0.367 (inactive)
[3]
  z-score: 0.641 (inactive)
[4]
  composite z-score: -2.08 (inactive)
[5]
  z-score: -0.124 (inactive)
[6]
  z-score: 0.226 (inactive)
[7]
  z-score: 0.299 (inactive)
[8]
  z-score: 0.0539 (inactive)
[9]
  z-score: 0.574
[10]
  composite z-score: 0.177

## CN1C(=O)C2C=CC(C(O)c3ccc(-c4ccccc4)s3)N(N(c3ccccc3)c3ccccc3)C2C1=O (stereo not given)
[1]
  z-score: -0.748
[2]
  z-score: -0.215 (inactive)
[3]
  z-score: -0.609 (inactive)
[4]
  composite z-score: -0.585 (inactive)
[5]
  z-score: 1.23 (inactive)
[6]
  z-score: 0.512 (inactive)
[7]
  z-score: -0.554 (inactive)
[8]
  z-score: -0.24 (inactive)
[9]
  z-score: -0.109
[10]
  composite z-score: 0.174

## C#CCN(Cc1ccccc1Br)C(/C=C/c1ccccc1)CO (stereo not given)
[1]
  z-score: -0.54
[2]
  z-score: -6.66 (inactive)
[3]
  z-score: 0.862 (inactive)
[4]
  composite z-score: 0.34 (inactive)
[5]
  z-score: -0.365 (inactive)
[6]
  z-score: -1.26 (inactive)
[7]
  z-score: 1.1 (inactive)
[8]
  z-score: -0.494 (inactive)
[9]
  z-score: -0.166
[10]
  composite z-score: 0.147

## C[N+](C)(C)CCCC[C@@H]1NC(=O)[C@@H]2C[C@H](C(=O)NCCCCCN)[C@H](c3cccc(OCCO)c3)N2C1=O
[1]
  z-score: -0.85
[2]
  z-score: -0.749 (inactive)
[3]
  z-score: -1.23 (inactive)
[4]
  composite z-score: -0.76 (inactive)
[5]
  z-score: 0.131 (inactive)
[6]
  z-score: 0.527 (inactive)
[7]
  z-score: 0.0148 (inactive)
[8]
  z-score: 0.597 (inactive)
[9]
  z-score: 0.0758
[10]
  composite z-score: 0.191

## O=C1O[C@H](c2ccccc2)[C@H](c2ccccc2)N2[C@H]1[C@@H](C(=O)O)[C@]1(C(=O)Nc3ccc(C#CC4=CCCCC4)cc31)[C@H]2c1ccccc1OCCO
[1]
  z-score: -1.19
[2]
  z-score: -1.17 (inactive)
[3]
  z-score: -5.12 (inactive)
[4]
  composite z-score: -6.35 (inactive)
[5]
  z-score: 2.36 (inactive)
[6]
  z-score: 1.73 (inactive)
[7]
  z-score: -0.0532 (inactive)
[8]
  z-score: 0.0958 (inactive)
[9]
  z-score: -6.63
[10]
  composite z-score: -0.102

## COCCOC(=O)N1C(=O)[C@@]2(c3cc(C#CC4=CCCCC4)ccc31)[C@H](C(=O)Nc1nc3ccccc3s1)[C@H]1C(=O)O[C@H](c3ccccc3)[C@H](c3ccccc3)N1[C@@H]2c1ccccc1OCCO
[1]
  z-score: 0.444
[2]
  z-score: 0.794 (inactive)
[3]
  z-score: -0.386 (inactive)
[4]
  composite z-score: 1.37 (inactive)
[5]
  z-score: 1.16 (inactive)
[6]
  z-score: 1.99 (inactive)
[7]
  z-score: -0.653 (inactive)
[8]
  z-score: -0.883 (inactive)
[9]
  z-score: -0.575
[10]
  composite z-score: -0.05

## O=C1O[C@H](c2ccccc2)[C@H](c2ccccc2)N2[C@H]1[C@@H](C(=O)Nc1nc3ccccc3s1)[C@]1(C(=O)Nc3ccc(C#CC4(O)CCCCCC4)cc31)[C@H]2c1ccc(OCCO)cc1
[1]
  z-score: -0.43
[2]
  z-score: 1.16 (inactive)
[3]
  z-score: -1.4 (inactive)
[4]
  composite z-score: -0.568 (inactive)
[5]
  z-score: 4.15 (inactive)
[6]
  z-score: 0.773 (inactive)
[7]
  z-score: -0.34 (inactive)
[8]
  z-score: -0.706 (inactive)
[9]
  z-score: -1.1
[10]
  composite z-score: 0.167

## CN(C)C(=O)[C@@]1(Cc2ccccc2)N=C(c2ccc(OCCCO)cc2)O[C@H]1c1ccccc1N=[N+]=[N-]
[1]
  z-score: -0.697
[2]
  z-score: -1.27 (inactive)
[3]
  z-score: -3.56 (inactive)
[4]
  composite z-score: 0.2 (inactive)
[5]
  z-score: 0.0533 (inactive)
[6]
  z-score: -0.0844 (inactive)
[7]
  z-score: 0.754 (inactive)
[8]
  z-score: 0.579 (inactive)
[9]
  z-score: -5.06
[10]
  composite z-score: 0.15

## O=C1[C@H]2C=C(Br)[C@H](C[C@@H]2OCCCCO)[C@@]12CO2
[1]
  z-score: -0.312
[2]
  z-score: -0.172 (inactive)
[3]
  z-score: -0.718 (inactive)
[4]
  composite z-score: 0.228 (inactive)
[5]
  z-score: 0.13 (inactive)
[6]
  z-score: 0.614 (inactive)
[7]
  z-score: -0.649 (inactive)
[8]
  z-score: -0.808 (inactive)
[9]
  z-score: -0.133
[10]
  composite z-score: -0.0749
